Experimental findings from paper PMC8384837, “Expanding the binding specificity for RNA recognition by a PUF domain” are described below.

Chain of PUM1 PUF domain R5-ERS (Q14671 828-1176 C1007E/Q1011S): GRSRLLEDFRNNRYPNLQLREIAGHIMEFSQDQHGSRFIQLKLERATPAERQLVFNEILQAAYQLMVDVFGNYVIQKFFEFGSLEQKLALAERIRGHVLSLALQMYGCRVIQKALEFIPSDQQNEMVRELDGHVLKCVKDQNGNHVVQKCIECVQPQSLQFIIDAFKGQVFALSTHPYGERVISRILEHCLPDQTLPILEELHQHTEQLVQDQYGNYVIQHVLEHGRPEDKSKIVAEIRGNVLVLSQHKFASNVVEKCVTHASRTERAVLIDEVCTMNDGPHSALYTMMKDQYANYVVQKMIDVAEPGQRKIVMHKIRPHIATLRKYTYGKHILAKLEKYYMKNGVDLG

The target in the first assay is PUM1 PUF domain R5-KFG (Homo sapiens, UniProt Q14671 828-1176, C1007K;R1008F;Q1011G). The assay can be described thus: yeast three-hybrid, YBZ-1, SC-Leu-His + 0.5 mM 3-AT, 4 days. Particulars: tags: N-Gal4 AD-HA kept; label: inside an RPR1-promoter hybrid RNA with tandem MS2 sites; ssRNA. The method in brief: (§1)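 Repeat regions from input (SC-Leu) and selection (SC-Leu-His + 0.5 mM 3-AT) plates were PCR-amplified and Illumina-sequenced after four days of growth. The cells were strain YBZ-1 with a LexA–MS2 coat fusion and a HIS3 reporter, co-expressing Pumilio-1 PUF domain libraries and matching RNA elements from a centromeric plasmid. The interaction score is the log change in variant frequency from input to selection, taken in log2 with a pseudocount of 1 for absent variants.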
Chain of PUM1 PUF domain R5-KFG (Q14671 828-1176 C1007K/R1008F/Q1011G): as the sequence (Q14671 828-1176 C1007E/Q1011S) above, with E180K, R181F, S184G counted along it
In the case of “GGCUAGAACUAGUGGAUCCCCCGGCGCCCGGCGGCUCGAGCCCGGGUAAGUGUUAAUAGUCUGCAUGCCGCCGGGCGCCAUGCCUGCAGGUCGACUCUAGAAAACAUG”, the binding signal is 5.35 log2 enrichment (interaction score).
“GGCUAGAACUAGUGGAUCCCCCGGCGCCCGGCGGCUCGAGCCCGGGUAAGUGUCAAUAGUCUGCAUGCCGCCGGGCGCCAUGCCUGCAGGUCGACUCUAGAAAACAUG”: the binding signal was 5.1 log2 enrichment (interaction score).
“GGCUAGAACUAGUGGAUCCCCCGGCGCCCGGCGGCUCGAGCCCGGGUAAGUGUAAAUAGUCUGCAUGCCGCCGGGCGCCAUGCCUGCAGGUCGACUCUAGAAAACAUG”: the binding signal was 3.88 log2 enrichment (interaction score).

In another assay the target is PUM1 PUF domain R5-ERS (Homo sapiens, UniProt Q14671 828-1176, C1007E;Q1011S). The assay is described as above. Particulars: tags: N-Gal4 AD-HA kept; label: inside an RPR1-promoter hybrid RNA with tandem MS2 sites; ssRNA. The method in brief:
as §1
Regarding “GGCUAGAACUAGUGGAUCCCCCGGCGCCCGGCGGCUCGAGCCCGGGUAAGUGUCAAUAGUCUGCAUGCCGCCGGGCGCCAUGCCUGCAGGUCGACUCUAGAAAACAUG”, the binding signal is 0.61 log2 enrichment (interaction score).
“GGCUAGAACUAGUGGAUCCCCCGGCGCCCGGCGGCUCGAGCCCGGGUAAGUGUGAAUAGUCUGCAUGCCGCCGGGCGCCAUGCCUGCAGGUCGACUCUAGAAAACAUG”: the binding signal is 2.69 log2 enrichment (interaction score).
Still for that read-out and setting: in the case of “GGCUAGAACUAGUGGAUCCCCCGGCGCCCGGCGGCUCGAGCCCGGGUAAGUGUAAAUAGUCUGCAUGCCGCCGGGCGCCAUGCCUGCAGGUCGACUCUAGAAAACAUG” it was 3.92 log2 enrichment (interaction score).
